# TRPM1 prom inh: MITF TRPM1 promoter inhibition in SK-MEL-5 cells; SK-MEL-5 TRPM1 promoter luciferase, 24 h; inhibition, % at 12.5 µM; actives 0.83% (n = 330,000);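 active = mean inhibition across replicates of 60% or more, whatever share of single replicates reaches that level; inconclusive = some that reach 60%, reason not given; inactive = mean inhibition across replicates below 60%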
# MITF TRPM1 HTS: increases MITF-driven TRPM1 promoter luciferase signal | SK-MEL-5 TRPM1-promoter luciferase, 24 h; % of positive control, neutral wells = 0 | activation, % at 12.5 µM | actives 0.75% (n = 300,000) | AID 588334;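 active = mean activation of at least 80% with every replicate also reaching 80%; inconclusive = mean reaches 80% but some replicate falls short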
# PAX8 reporter: inhibitors of PAX8 transcriptional activity in RMG-I cells; RMG-I TPO-luciferase reporter, SteadyGlo, 24 h; inhibition, % at 12.6 µM; actives 1.2% (n = 360,000);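 active = mean replicate inhibition at least 60% with every replicate also reaching 60%; inconclusive = only one of the two criteria is met; inactive = mean below 60% and not all replicates reaching 60%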;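 also: luciferase light reporting Pax8 driven TPO promoter activity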
# EWS-Fli block: blocks EWS/Fli oncoprotein-driven transcription | A673 NR0B1-luciferase reporter, viability-normalised | inhibition, % at 12.6 µM | actives 0.67% (n = 350,000) | AID 651661;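 active = mean inhibition of at least 50% after viability correction, with every replicate also passing that limit; inconclusive = mean reaches 50% but only one of two replicates passes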;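 also: firefly luciferase signal divided by Alamar Blue viability fluorescence both relative to DMSO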
# Wnt bcat act: activators of Wnt/beta-catenin signaling; Wnt/beta-catenin reporter cell assay, activator, plate reader; activation, % at 9.35 µM; actives 1.2% (n = 300,000); AID 743398; in the data active = activation above about 30%, passing the limit was not always enough; inconclusive = no clear call, values can overlap the other calls
# esBAF inh: inhibitors of esBAF chromatin remodeling in mouse ES cells; Bmi1-luciferase knock-in reporter, 24 h; 100% = twice the neutral-well signal; reporter increase, % at 12.5 µM; actives 2% (n = 350,000); in the data active = activation above about 40%; inconclusive = no clear call, values can overlap the other calls;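 also: a rise in the Bmi1 reporter signal indicates esBAF inhibition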
# Numbers stand for hits; – = inactive; ? = inconclusive; · = not tested or not shown. Sampled rows, rich in hits. Any-hit rate of the full collection: about 4%.
SMILES,TRPM1 prom inh,MITF TRPM1 HTS,PAX8 reporter,EWS-Fli block,Wnt bcat act,esBAF inh
COCC(=O)N(C[C@@H]1[C@@H](c2ccccc2)[C@@H](CO)N1C(=O)NC(C)C)C(C)C,·,·,–,–,·,–
O=C(Nc1cccc(F)c1)N1CCCCN2[C@H](C1)[C@H](c1ccc(C#Cc3ccccc3)cc1)[C@@H]2CO,·,·,–,–,·,·
CCCN1CCN(C(=O)c2cc(COc3ccc(F)c(F)c3)on2)CC1,–,–,–,·,–,?
Cc1ccc(OCC(=O)O/N=C(\N)c2ccncc2)cc1C,–,–,–,–,–,54
COc1ccc2sc(N(CCCN(C)C)C(=O)c3ccc(S(=O)(=O)N4CCCC4)cc3)nc2c1,–,–,–,–,–,·
CN1c2ccc(C#Cc3cccnc3)cc2[C@@H]2[C@@H](CCN2C(=O)Cc2cccnc2)[C@@H]1CO,·,·,88,–,·,–
C[C@@H]1CN([C@H](C)CO)C(=O)c2cc(NC(=O)Nc3ccc(C(F)(F)F)cc3)ccc2O[C@@H](C)CCCCO[C@@H]1CN(C)Cc1ccc2c(c1)OCO2,·,·,89.5,–,·,–
CCCCC(=O)NC(=S)Nc1cccc(C(=O)O)c1,–,–,–,–,–,44
C[C@H](CO)N1C[C@H](C)[C@H](CN(C)S(=O)(=O)c2cccs2)Oc2c(NS(=O)(=O)c3ccccc3)cccc2C1=O,·,·,·,–,·,–
O=C(N/N=C/c1ccccc1F)c1csc2c1CCCC2,–,–,·,·,·,·
CN(C)CCCN(C(=O)c1ccc(S(=O)(=O)N2CCc3ccccc32)cc1)c1nc2ccc(F)cc2s1,–,–,–,–,–,–
COc1ccc(Cc2nc(-c3ccc(NC(=O)c4cccnc4)cc3)no2)cc1,–,–,·,·,·,·
CN(C)CCNC(=O)/C(=C/c1ccc(-c2ccc(Cl)cc2)o1)NC(=O)c1ccccc1,66.0,–,–,·,·,·
C[C@@H]1CCCCO[C@@H](CN(C)S(C)(=O)=O)[C@H](C)CN([C@H](C)CO)C(=O)c2cc(NC(=O)Nc3ccc(C(F)(F)F)cc3)ccc2O1,·,·,–,–,·,–
COc1cccc(OCC(=O)O/N=C(\N)c2ccncc2)c1,–,–,–,–,–,47
C[C@@H]1CN([C@H](C)CO)C(=O)c2cc(NC(=O)Nc3ccccc3)ccc2O[C@@H](C)CCCCO[C@@H]1CN(C)Cc1ccc(C(F)(F)F)cc1,·,·,80.4,–,·,–
COc1ccccc1N=c1oc2c(OC)cccc2cc1C(=O)NCc1ccco1,–,–,·,·,·,52
C[C@H](CO)N1C[C@H](C)[C@@H](CN(C)C(=O)Nc2ccc3c(c2)OCO3)Oc2cc(C3=CCCC3)ccc2S1(=O)=O,·,·,–,–,·,–
CCCC#Cc1cnc2c(c1)C(=O)N([C@@H](C)CO)C[C@H](C)[C@@H](CN(C)C(=O)Cc1ccncc1)O2,·,·,·,–,·,–
Cc1cc(NC(=O)c2cccc(COc3ccc(Br)cc3)c2)no1,–,–,–,86.1,–,–
Fc1ccc2cc(-c3ccccc3F)ncc2c1,–,–,–,–,?,63
CCC(=O)Nc1ccc2c(c1)C(=O)N(C)[C@@H]1CC[C@@H](CC(=O)N3CCc4ccccc4C3)O[C@@H]1CO2,·,·,–,–,·,–
O=C(/C=C/c1cccc(F)c1)Nc1nccs1,–,–,–,–,–,86
CCOC(=O)/C=C(\C)Sc1cc(O)c2ccccc2c1O,82.9,–,–,–,–,–
C[C@@H]1CN([C@H](C)CO)C(=O)c2cc(NC(=O)Nc3ccc(C(F)(F)F)cc3)ccc2O[C@@H](C)CCCCO[C@H]1CN(C)S(C)(=O)=O,·,·,73,–,·,–
SMILES,TRPM1 prom inh,MITF TRPM1 HTS,PAX8 reporter,EWS-Fli block,Wnt bcat act,esBAF inh
COc1ccc(NC(=O)c2cccnc2SC)cc1OC,–,–,–,–,35,–
O=C(Nc1ccccc1Cl)Nc1ccccc1Cl,–,–,–,–,–,·
C[C@H](CO)N1C[C@H](C)[C@@H](CN(C)C(=O)Nc2cccc3ccccc23)Oc2c(NC(=O)Nc3ccc4c(c3)OCO4)cccc2C1=O,·,·,–,–,·,–
COc1ccccc1-c1ccc2c(c1)O[C@@H](CN(C)C(=O)c1ccccc1)[C@@H](C)CN([C@@H](C)CO)S2(=O)=O,·,·,–,–,·,–
C[C@@H]1CCCCO[C@H](CN(C)C(=O)Nc2ccc(C(F)(F)F)cc2)[C@H](C)CN([C@H](C)CO)C(=O)c2cc(NC(=O)Nc3cccc4ccccc34)ccc2O1,·,·,–,–,·,–
Cc1csc(SC(C)C(=O)NCc2ccc3c(c2)OCO3)n1 (stereo unspecified),–,–,–,–,–,–
CC(C)C[C@H](NC(=O)c1nc[nH]c1C(=O)NCC(=O)OC(C)(C)C)C(=O)OC(C)(C)C,–,–,–,–,–,–

# Screens as filed in PubChem BioAssay.
